Experimental data taken from PubChem BioAssay (NCATS).
Inconclusive results are not listed. A number with no mark means an inactive call. Active and inactive are the calls of the source. Calls follow the shape of the dose curve; as a rule, active = well fitted inhibition curve with a large enough effect; inconclusive = small, poorly fitted or top-dose-only effect; inactive = flat fitted curve, though single readings scatter.

What was measured:
[1] = tested on: CRL-7250; experiment: Cytotoxic Profiling of Annotated Libraries Using Quantitative High-Throughput Screening (AID 1296008); details: Five cell lines viability, CellTiter-Glo ATP luminescence, 48-72 h; max response: active compounds read low; also: potency is read from the fitted curve at half-maximal effect; as to max response: % is scaled to controls: 0 for no effect and ±100 for the full control effect
Method in brief: (§1)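 Compounds were pin-transferred onto cells and incubated 48 or 72 hr at 37 degree Celsius, 95% humidity. CellTiter-Glo was added, plates sat 10 min at room temperature, then ATP-coupled luminescence was imaged as the viability read-out.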

[2] = tested on: HEK293; experiment: as above; details: Five cell lines viability, CellTiter-Glo ATP luminescence, 48-72 h; max response: active compounds read low
Method in brief: as §1

[3] = tested on: HaCat; experiment: as above; details: Five cell lines viability, CellTiter-Glo ATP luminescence, 48-72 h; max response: active compounds read low
Method in brief: as §1

[4] = tested on: KB-3-1; experiment: as above; details: Five cell lines viability, CellTiter-Glo ATP luminescence, 48-72 h; max response: active compounds read low
Method in brief: as §1

[5] = tested on: NIH3T3; experiment: as above; details: Five cell lines viability, CellTiter-Glo ATP luminescence, 48-72 h; max response: active compounds read low
Method in brief: as §1

[6] = tested on: HACAT; experiment: qHTS assay to identify novel small-molecules to repurpose for Merkel cell carcinoma treatment (AID 1296009); details: MCC and control cell lines, CellTiter-Glo viability, 72 h; at 44.8 µM (top of the series) unless noted
Method in brief: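 Luminescence from CellTiter-Glo, read 10 min after addition at room temperature, reported viability following a 72 hr, 37 degree celsius treatment with NPC or MIPE compounds in titration; values normalized to plate controls.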
Also: nearly all actives have a fitted effect of over 60% in size.

C=C1CC[C@]2(C(=O)O[C@@H]3O[C@H](CO)[C@@H](O)[C@H](O)[C@H]3O)CC[C@]3(C)C(=CCC4[C@@]5(C)C[C@H](O)[C@@H](O[C@@H]6O[C@H](C(=O)O)[C@@H](O)[C@H](O)[C@H]6O)[C@](C)(C=O)C5CC[C@]43C)C2C1 (stereo not given in full)
max response [1]: 4.09%
max response [2]: -16.5%
max response [3]: -21.8%
max response [4]: 9.97%
outcome [5]: inactive

COc1cc2nc(=NC(=O)c3cccnc3)n3c(c2cc1OC)NCC3
max response [1]: 4.99%
max response [2]: -3.57%
Potency [3]: 16.4 µM (active)
outcome [4]: inactive
outcome [5]: inactive

FC(F)(F)c1nnc2c(Sc3ccccc3)nc3ccc(Cl)cc3n12
Potency [1]: 3.66 µM (active)
Potency [2]: 5.8 µM (active)
Potency [3]: 4.61 µM (active)
Potency [4]: 5.17 µM (active)
outcome [5]: inactive

CC1=C2C3OC(=O)C(C)C3(O)CCC2(C)CCC1 (stereo not given)
max response [1]: 4.24%
max response [2]: 2.89%
max response [3]: 0.93%
max response [4]: 2.02%
outcome [5]: inactive

CC1=C2C(=O)C=C(CO)C2C2OC(=O)C(CS(=O)(=O)O)C2C(OC(=O)Cc2ccc(O)cc2)C1 (stereo not given)
outcome [1]: inactive
max response [2]: -5.22%
max response [3]: -1.36%
max response [4]: -6.7%
outcome [5]: inactive

CC(CCc1ccc(O)cc1)O[C@@H]1O[C@H](CO[C@@H]2OC(CO)[C@H](O)[C@H]2O)[C@@H](O)[C@H](O)[C@H]1O (stereo not given in full)
max response [1]: -0.0719%
outcome [2]: inactive
max response [3]: -7.01%
outcome [4]: inactive
max response [5]: -1.05%

FC(F)(F)Oc1ccc(-c2ccc3nnc(C(F)(F)F)n3c2)cc1
max response [1]: -1.14%
max response [2]: -7.41%
max response [3]: -4.75%
outcome [4]: inactive
outcome [5]: inactive

CC1(C)CC[C@]2(C(=O)O)CC[C@]3(C)C(=CCC4[C@@]5(C)CC[C@H](O[C@@H]6O[C@H](C(=O)O)[C@@H](O)[C@H](O)[C@H]6O)C(C)(C)C5CC[C@]43C)C2C1 (stereo not given in full)
max response [1]: -10.5%
max response [2]: -9.32%
max response [3]: -12.1%
max response [4]: 4.15%
outcome [5]: inactive

COC(=O)[C@]1(C)CCC[C@@]2(C)[C@@H]3CC[C@@H]4C[C@@]3(CC[C@@H]21)C[C@H]4C(=O)O
max response [1]: -6.63%
max response [2]: 0.134%
max response [3]: 0.436%
max response [4]: 9.78%
outcome [5]: inactive

C=CC1(C)C=C2CC[C@H]3[C@@](C)(C(=O)O)CCC[C@]3(C)C2CC1 (stereo not given in full)
max response [1]: -9.61%
max response [2]: 2.61%
max response [3]: 3.4%
max response [4]: 5.04%
outcome [5]: inactive

O=C(/C=C/N1C[C@@H]2C[C@@H]1CN2c1ccccn1)c1ccccc1O
outcome [1]: inactive
max response [2]: 4.78%
max response [3]: 3.55%
outcome [4]: inactive
outcome [5]: inactive

C=C1C(OC(C)=O)CCC2(C)CC3(O)OC(=O)C(C)=C3CC12 (stereo not given)
outcome [1]: inactive
max response [2]: -4.29%
max response [3]: -1.9%
outcome [4]: inactive
outcome [5]: inactive

O=C(COCC(=O)N1CCN(C(c2ccccc2)c2ccccc2)CC1)Nc1ccc(Cl)cc1C(=O)O
max response [1]: -11.2%
max response [2]: 4.17%
max response [3]: -6.79%
outcome [4]: inactive
outcome [5]: inactive

C[C@]12CCC[C@](C)(C(=O)O)C1CCC13CC(CO)C(CCC12)C3 (stereo not given in full)
max response [1]: -1.66%
max response [2]: 2.28%
max response [3]: -11.1%
max response [4]: 8.03%
outcome [5]: inactive

COc1cc(/C=C/C(=O)O[C@@H]2O[C@H](CO)[C@@H](O)[C@H](O)[C@H]2O)ccc1O
max response [1]: 2.76%
outcome [2]: inactive
max response [3]: 3.8%
max response [4]: -1.87%
max response [5]: 0.679%

CC(C)=CC[C@H]1O[C@]2(O)C([C@H]3CCC4[C@@]5(C)CC[C@H](O[C@@H]6O[C@H](CO)[C@H](O)[C@H](O[C@@H]7O[C@H](CO)[C@@H](O)[C@H](O)[C@H]7O)[C@H]6O[C@@H]6O[C@@H](C)[C@H](O)[C@@H](O)[C@H]6O)C(C)(C)C5CC[C@@]4(C)[C@]3(C)[C@H]2O)[C@@]1(C)O (stereo not given in full)
max response [1]: 0.206%
max response [2]: 2.46%
outcome [3]: inactive
max response [4]: 9.9%
max response [5]: 0.989%
outcome [6]: inactive [at 9.27 µM]

COc1ccc(CCC(=O)c2c(O)cc(O[C@@H]3O[C@H](CO)[C@@H](O)[C@H](O)[C@H]3O[C@@H]3O[C@@H](C)[C@H](O)[C@@H](O)[C@H]3O)cc2O)cc1O
max response [1]: -2.32%
max response [2]: 0.838%
max response [3]: 4.19%
outcome [4]: inactive
outcome [5]: inactive

C=Cc1ccc(O[C@@H]2O[C@H](CO[C@@H]3O[C@@H](C)[C@H](O)[C@@H](O)[C@H]3O)[C@@H](O)[C@H](O)[C@H]2O)cc1
max response [1]: -5.44%
max response [2]: -5.77%
outcome [3]: inactive
max response [4]: 6.98%
max response [5]: -1.18%
outcome [6]: inactive [at 17.4 µM]

O=C(/C=C/C=C/c1ccc2c(c1)OCO2)N1CCCCC1
outcome [1]: inactive
max response [2]: 3%
max response [3]: 0.66%
max response [4]: 3.15%
outcome [5]: inactive

CC1(C)CC[C@]2(C(=O)O)CC[C@]3(C)C(=CCC4[C@@]5(C)C[C@@H](O)[C@H](O)[C@@](C)(CO)C5[C@H](O)C[C@]43C)[C@@H]2C1 (stereo not given in full)
outcome [1]: inactive
max response [2]: -6.35%
outcome [3]: inactive
outcome [4]: inactive
max response [5]: 0.343%
outcome [6]: inactive [at 17.4 µM]

CC1CCC2C(C)(C)[C@H](O)CC[C@]2(C)C12Cc1c(O)cc3c(c1O2)CN(C(CCC(=O)O)C(=O)O)C3=O (stereo not given in full)
max response [1]: -1.74%
max response [2]: 0.0488%
outcome [3]: inactive
outcome [4]: inactive
max response [5]: 3.99%
outcome [6]: inactive [at 17.4 µM]

CC(=O)c1ccc(O[C@@H]2O[C@H](CO[C@@H]3OC[C@@H](O)[C@H](O)[C@H]3O)[C@@H](O)[C@H](O)[C@H]2O)cc1
outcome [1]: inactive
max response [2]: -1.26%
outcome [3]: inactive
max response [4]: 4.67%
outcome [5]: inactive
outcome [6]: inactive [at 17.4 µM]
